# According to PubChem BioAssay AID847 (SRMLSC, 2007):
# About 190 (0.46%) of roughly 41,000 compounds were called active.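 Rule for the calls: active = viability at or below the median of all test compounds minus 3 SD, in both replicates if run twice (cut at about 45% in these data); inconclusive = duplicate replicates that disagree with each other; inactive = viability above that cutoff in every replicate.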 For the sample, actives were picked, then their nearest neighbours and some compounds at random.
# Assay: viability loss of SK-BR-3 cells – cell-based, human, 24 h, primary screen (AID 847);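 note: 100% = median untreated cell wells and 0% = median positive control drug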
# Details: SK-BR-3 viability, CellTiter-Glo ATP luminescence, at 10 µM, stronger effect = lower value
row,SMILES,viability
1,Cc1cc(=O)[nH]c(SCC(N)=O)c1C#N,121% (inactive)
2,O=C(c1cccc(C(=O)N2CCc3ccccc32)n1)N1CCc2ccccc21,101% (inactive)
3,CC(=O)c1cc(-c2ccccc2)[nH]c1N1CCCC1,89.9% (inactive)
4,O=C(c1cccs1)N1CCN(C(=O)N2CCOCC2)CC1,119% (inactive)
5,CS(=O)(=O)N1CCN(C(=O)c2cc3ccccc3oc2=O)CC1,82.4% (inactive)
6,CC(=O)Nc1cccc2c1[n+]([O-])c(C)c(C)[n+]2[O-],115% (inactive)
7,CN1CCN(C(=O)C2C3C=CC(C3)C2C(=O)O)CC1 (stereo not given),109% (inactive)
8,COC(=O)Nc1c(C)n(C)n(-c2ccccc2)c1=O,104% (inactive)
9,COc1cc(OC)cc(C(=O)NCCSCc2ccco2)c1,80.3% (inactive)
10,COC(=O)c1ccccc1NC(=O)CSc1ccccn1,81.2% (inactive)
11,CCCOC(=O)C1=C(C)NC2=C(C(=O)C(C(=O)OC)C(C)C2)C1c1ccc(N(C)C)cc1 (stereo not given),89% (inactive)
12,CCCCOc1ccc(NC(=O)CSCC(=O)OCC)cc1,97.7% (inactive)
13,C=CCNC(=O)c1ccc(C)c(Br)c1,74.5% (inactive)
14,N#Cc1c(NC(=O)CSc2nc3ccccc3c(=O)n2Cc2ccco2)sc2c1CCCC2,72.2% (inactive)
15,COCCCNC(=O)COc1cc(C)c(Cl)c(C)c1,104% (inactive)
16,Cc1cc(C)n2nc(C(=O)Oc3ccc4c(c3)OCO4)nc2n1,86.1% (inactive)
17,Cc1cc(Br)ccc1NC(=O)C1CCCO1 (stereo not given),75.5% (inactive)
18,CCN1C(=O)CS/C1=N\c1nccs1,96% (inactive)
19,CCS(=O)(=O)n1nc(-c2ccc(OC)cc2)nc1SC,101% (inactive)
20,O=C(NC1CCCC1)c1ccc(Br)s1,90.4% (inactive)

row,SMILES,viability
1,O=C(Cn1c(-c2ccc(Cl)cc2)noc1=O)N1CCN(c2ccccc2F)CC1,88.1% (inactive)
2,CSc1nc(O)c(Cc2ccccc2)c(=O)[nH]1,88.2% (inactive)
3,Cc1nc(N2CCCC2C(=O)O)c2oc3ccccc3c2n1 (stereo not given),101% (inactive)
4,COCCNC(=O)c1ccccc1-c1nc(-c2ccccc2Cl)no1,94.6% (inactive)
5,CCCCn1c(SCC(=O)N2CCC(C(=O)OCC)CC2)nc2cc(S(N)(=O)=O)ccc21,89.6% (inactive)
6,O=C(COC(=O)c1ccc2c(c1)OCCO2)NCc1ccccc1,91.5% (inactive)
7,O=C1Nc2ccccc2C12Nc1ccccc1S2 (stereo not given),75.9% (inactive)
8,CCc1nnc(NC(=O)CSc2nnc(COc3ccc(C#N)cc3)n2-c2ccccc2)s1,86% (inactive)
9,CCOC(=O)Cc1csc(NC(=O)Nc2ccccc2)n1,111% (inactive)
10,Fc1ccc(OCc2nn3c(Cn4nnc5ccccc54)nnc3s2)cc1,59.8% (inactive)
11,CCOC(=O)c1nc(N)sc1C(=O)OCC,82.9% (inactive)
12,O=C(CSc1nc(-c2ccco2)cc(C(F)(F)F)n1)N1CCc2ccccc2C1,113% (inactive)
13,COc1ccc(OC)c(NC(=O)CSc2nc(N)c(-c3ccccc3)c(=O)[nH]2)c1,98.9% (inactive)
14,CCCN1C(=O)C(NC(C)=O)c2cc(OC)ccc21 (stereo not given),88.1% (inactive)
15,CCOc1ccccc1NC(=O)CCc1ccc(C)o1,103% (inactive)
16,Cc1ccc(C)c(NC(=O)C2CCCN2C(=O)OC(C)(C)C)c1 (stereo not given),102% (inactive)
17,CCN(CC)P(=O)(/C(Cl)=C\Nc1c(C)n(C)n(-c2ccccc2)c1=O)N(CC)CC,104% (inactive)
18,CC(=O)CCS(=O)(=O)c1ccc(C)c(C)c1,73.8% (inactive)
19,CCc1nc2oc3ccccc3c(=O)c2c(=O)n1Cc1ccc(OC)cc1,84.3% (inactive)
20,Cc1nc2nc3c(cn2n1)C(=O)CC(c1ccccc1)C3 (stereo not given),109% (inactive)

row,SMILES,viability
1,COC(=O)c1cn(-c2ccccc2)nc1-c1cccnc1,119% (inactive)
2,COc1cc(-c2nc(S(=O)(=O)c3ccc(Cl)cc3)c(N(C)C)o2)cc(OC)c1OC,75.4% (inactive)
3,Cc1cc(O)ccc1-c1cnc2ccccc2n1,92.4% (inactive)
4,O=C(Nc1nc2cc3c(cc2s1)OCCO3)c1cccc(S(=O)(=O)N2CCOCC2)c1,79.5% (inactive)
5,CC(C)OC(=O)c1sc2nc3c(cc2c1N)C(=O)CCC3,70.8% (inactive)
6,Cc1ccc(C(=O)CS(C)(=O)=O)cc1,90.6% (inactive)
7,O=C(CSc1nnnn1C1CCCC1)Nc1ccc2c(c1)OCCO2,42.5% (active)
8,Clc1ccc(CSc2nnc([C@@H]3CCCN3)o2)cc1,80.8% (inactive)
9,COc1cccc(-c2nc(S(=O)(=O)c3ccccc3)c(N3CCOCC3)o2)c1,83.1% (inactive)
10,CCN(CC)C(=O)CSc1nnc(-c2cnccn2)n1-c1ccc(C)cc1,112% (inactive)
11,Cc1nc2nc(COc3ccccc3)[nH]n2c(=O)c1Cc1ccccc1,85.2% (inactive)
12,CC(=O)Oc1cccc(N2C(=O)C3CC=C(Cl)CC3C2=O)c1 (stereo not given),73.3% (inactive)
13,Cc1ccc(N(CC(O)CN2CCCC2)S(=O)(=O)c2ccccc2)cc1 (stereo not given),84.9% (inactive)
14,Cc1ccc2nc(NC3=NCN(CCc4ccccc4)CN3)nc(C)c2c1,95.4% (inactive)
15,Cc1ccc2cc(C#N)c(SCC(=O)NCC3CCCO3)nc2c1C (stereo not given),82.7% (inactive)
16,c1ccc(-c2[nH]ncc2-c2nc3ccccc3[nH]2)cc1,42.9% (active)
17,CCOC(=O)CCc1c(C)c2ccc(OCc3nn[nH]n3)c(C)c2oc1=O,91.2% (inactive)
18,O=C1NC(c2cc3c(cc2Cl)OCO3)Oc2ccccc21 (stereo not given),110% (inactive)
19,O=C(NCCCNCc1ccccc1)c1ccc(/C=N/O)nc1,117% (inactive)
20,Cc1ccccc1NC(=O)c1cnn(-c2ccccc2)c1NC(=O)c1ccco1,117% (inactive)
